Screening results: PubChem, National Center for Advancing Translational Sciences (NCATS)
SMN2 splice enh = enhancers of SMN2 splice variant expression. HEK293 SMN2-luciferase splicing reporter, luminescence, 30-36 h. Potency, µM (top dose mostly 46.1 µM), actives largely listed as activators. actives 2.8% (n = 210,000). AID 1458; note: nearly all actives have a fitted effect of over 55% in size
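qHTS luciferase splicing reporter: luminescence rises when SMN2 exon 7 is included in transfected HEK293 cells. Compound exposure lasted 30-36 h at 37C, with 4.5 mM final sodium butyrate as control, followed by a ONE-Glo read.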
NPC1 promoter act = activates the NPC1 promoter. Huh7 NPC1 promoter luciferase reporter, 24 h. Potency, µM (highest dose often 9.22 µM), most hits filed as activators. actives 2.4% (n = 320,000). AID 485313; note: nearly all actives have a fitted effect of over 60% in size
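NPC1 promoter–luciferase Huh7 cells; 24 h compound; luminescence.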
Rab9 prom act = activators of Rab9 promoter; Potency, µM (titrated, usually from 9.22 µM), most hits filed as activators; actives 2.8% (n = 320,000); Huh7 Rab9 promoter-luciferase reporter, luminescence, 24 h; AID 485297; note: nearly all actives have a fitted effect of over 60% in size
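Stable Rab9-luc Huh7, 1500 cells/well, 2 h settle; cmpd in DMSO, 24 h, 37 °C/5% CO2; luciferase reagent 10 min RT; luminescence.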
FLuc counter = counter-screen for miR-21 project: firefly luciferase inhibitors or activators; P08659; AID 588342; actives 6.9% (n = 360,000); Potency, µM (doses to about 57.5 µM), actives largely listed as inhibitors; purified FLuc, Km substrates, luminescence inhibition; note: nearly all actives have a fitted effect of over 55% in size
Target sequence (P08659 whole entry, looked up): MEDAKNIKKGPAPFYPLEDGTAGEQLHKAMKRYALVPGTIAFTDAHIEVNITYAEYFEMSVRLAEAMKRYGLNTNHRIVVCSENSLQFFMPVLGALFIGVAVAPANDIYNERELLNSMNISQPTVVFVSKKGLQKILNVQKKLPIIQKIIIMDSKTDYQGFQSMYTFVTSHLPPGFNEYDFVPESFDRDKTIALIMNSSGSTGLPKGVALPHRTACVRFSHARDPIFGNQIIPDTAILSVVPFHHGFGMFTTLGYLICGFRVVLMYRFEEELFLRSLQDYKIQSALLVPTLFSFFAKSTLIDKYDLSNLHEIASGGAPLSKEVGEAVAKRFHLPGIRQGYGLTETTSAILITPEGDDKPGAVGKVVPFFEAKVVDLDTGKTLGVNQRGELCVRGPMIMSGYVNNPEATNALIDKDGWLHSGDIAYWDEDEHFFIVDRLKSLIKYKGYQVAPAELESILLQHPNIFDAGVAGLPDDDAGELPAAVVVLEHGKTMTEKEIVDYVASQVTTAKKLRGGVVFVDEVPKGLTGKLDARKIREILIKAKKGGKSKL
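Biochemical qHTS of compounds, final roughly 60 µM downward over six points, against 10 nM purified firefly luciferase using Km concentrations of substrates (10 uM D-luciferin, 10 uM ATP) in Tris acetate pH 7.5 buffer; luminescence output.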
ELG1 repair inh = ELG1-dependent DNA repair inhibition; AID 504467; actives 2.3% (n = 330,000); HEK293T ELG1-luciferase reporter, luminescence, 16 h; DNA damage induced by 5-fluorouridine; Potency, µM (doses to about 46.1 µM), hits mostly inhibitors; note: nearly all actives have a fitted effect of over 55% in size
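Luminescence from the luciferase reporter, measured 30 min after ONE-Glo reagent at room temperature, was the read-out. Beforehand, 2,000 cells per well were exposed for 16 hr at 37 °C to 5-fluorouridine together with compound or vehicle.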
ELG1 genotox = inducers of genotoxicity in HEK293T ELG1-luciferase cells. Potency, µM (highest dose often 46 µM), actives largely listed as activators. HEK293T ELG1-luciferase reporter, luminescence, 16 h. actives 1.3% (n = 330,000); note: nearly all actives have a fitted effect of over 60% in size
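Reporter readout depends on ELG1 protein level, which increases with genetic stress. After 16 hr compound exposure at 37 °C, luciferase activity was quantified using ONE-Glo.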
Numbers stand for hits; n = inactive; u = inconclusive; x = no result shown; [ ] = dose if it differs, or a comment. Shown are actives, neighbours in structure and some others; about 9.2% of the full set was active somewhere. Calls come from the whole dose curve; as a rule, active = well fitted curve in the direction sought with a large enough effect; inconclusive = small, poorly fitted or top-dose-only effect, or another doubt; inactive = no such curve, though single readings can be large; an effect the other way counts as inactive or inconclusive.

SMILES | SMN2 splice enh | NPC1 promoter act | Rab9 prom act | FLuc counter | ELG1 repair inh | ELG1 genotox
CC1CCN(C(=O)C2CCCN(c3ncnc4c3nc3n4CCCCC3)C2)CC1 (configuration not stated) | x | n | n | n | n | n
Cc1ccc(-c2cc(C(=O)NCc3ccccn3)c3ccccc3n2)cc1 | u | n | n | 4.26µM | u | n
CC(Sc1nncs1)C(=O)NC1CCCCC1C (configuration not stated) | x | n | n | n | n | n
Cc1ccc(Nc2nc(N)nc(CSc3nncn3C)n2)cc1 | 17.8µM | 3.16µM | 2.82µM | 13.5µM | u | u
CC(C)n1cnc2cc(NCc3nc4ccccc4n3C)ccc21 | 2.82µM | 1.26µM | 1.12µM | 4.78µM | u | 14.6µM
O=C(N/N=C/c1ccc(F)cc1)c1cc(-c2ccc3c(c2)OCO3)n[nH]1 | x | n | n | n | n | n
COc1ccc(N2CC(NC(=O)c3ccc4c(c3)OCO4)CC2=O)cc1 (configuration not stated) | x | x | x | n | x | x
Cc1ccccc1CNC(=O)c1ccc2c(c1)N(Cc1ccccc1)CCS2 | n | x | x | n | x | x
CCc1ccc(C(=O)NC(=S)Nc2ccc3c(c2)OCCO3)cc1 | 11µM | 2.8µM | 4µM | 6µM | u | u
COc1ccc(NC(=S)Nc2ccc(S(N)(=O)=O)cc2)c(OC)c1 | x | n | n | n | n | n
CCn1cc(C(=O)NCCCOC)c(=O)c2cc(S(=O)(=O)N3CCc4ccccc4C3)ccc21 | n | x | x | n | x | x
COc1ccc(/C(N)=N/OC(=O)c2cccc([N+](=O)[O-])c2)cc1 | u | n | n | 19µM | u | u
CCOc1ccc(N(CC(=O)NC(C)C)C(=O)CCC(=O)Nc2ccccn2)cc1 | x | n | n | n | n | n
CCCCCc1ccc(-c2ccc(Br)cc2)nc1 | n | x | x | 2.1µM | x | x
CC(=O)c1cccc(OCc2cc(C(=O)N3C[C@@H](C)O[C@@H](C)C3)no2)c1 | x | u | u | 15.1µM | u | u
CCN(C(=O)COC(=O)c1cc(-c2ccc(C)o2)nc2ccccc12)C1CCS(=O)(=O)C1 (configuration not stated) | n | n | n | 19µM | n | n
COc1ccc(Cl)cc1-n1nnc(-c2nc(-c3ccccc3)no2)c1C | x | x | x | 15.1µM | x | x
Cc1cc(N2CCC(C)CC2)nc2cccc(O)c12 | n | n | n | 24µM | n | n
C(=C\c1nccc2c1[nH]c1ccccc12)/c1ccccc1 | x | u | u | 7.6µM | u | n
Cc1cc(C)n(-c2cc(C(C)(C)C)nc3c(-c4ccc(Cl)cc4)cnn23)n1 | n | n | n | u | n | n
CCN(CC)c1nc2c(s1)C(=O)CC(C)(C)C2 | n | n | n | n | u | u
Cc1ccccc1C(=O)NC(=S)Nc1sc2c(c1C#N)CCCC2 | n | n | n | 19µM | u | n
CC(=O)c1ccc(N2CCN(C(=O)c3cc4c(s3)CCCC4)CC2)cc1 | n | n | n | 23.9µM | n | n
Cc1nc(OCC(C)C)c2sc3nc4c(cc3c2n1)COC(C)(C)C4 | x | 1.8µM | 1.4µM | 9.5µM | u | u
C=CCn1c(=O)/c(=C2/Sc3cc(OC)ccc3N2C)s/c1=C1\C(=O)N(CC)C(=S)N1C | n | n | n | u | u | n
SMILES | SMN2 splice enh | NPC1 promoter act | Rab9 prom act | FLuc counter | ELG1 repair inh | ELG1 genotox
COc1ccc(OC(C)c2nc3ccccc3[nH]2)cc1 (configuration not stated) | x | x | x | n | x | x
Cc1cccc(NC(=O)c2cnn3ccccc23)c1C | x | u | u | u | u | n
CC1=CC=CC2=NC(=O)CC(C)(C(=O)O)N12 (configuration not stated) | x | n | n | n | n | n
CN1CCN(c2nc(-c3ccc(Cl)s3)cs2)CC1 | n | n | u | 17µM | u | n
COc1ccc(-n2cc(CNCCc3cscn3)c(-c3ccccc3Cl)n2)cc1 | x | n | n | 24µM | n | n
CN(Cc1ccccc1)C(=O)COc1ccc(C(C)(C)C)cc1 | x | n | u | u | u | n
Cn1nnnc1SCc1csc(Nc2ccccc2)n1 | n | u | 3.98µM | u | u | u
COc1ccc(-c2cc3ccc(OC)cc3cn2)cc1 | x | 0.282µM | 0.316µM | 0.19µM | u | u
